D2 PAM-1 = positively modulates the human D2 dopamine receptor allosterically | AID 485347 | HEK293 T-REx D2, calcium flux, EC20 dopamine potentiation | potentiation, % at 10 µM | 0.34% of 340,000 active;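 active = potentiation over 3 SD above the plate norm, cut at about 30% in these data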; note: 0% is about no effect
Target sequence (P14416 whole entry, looked up): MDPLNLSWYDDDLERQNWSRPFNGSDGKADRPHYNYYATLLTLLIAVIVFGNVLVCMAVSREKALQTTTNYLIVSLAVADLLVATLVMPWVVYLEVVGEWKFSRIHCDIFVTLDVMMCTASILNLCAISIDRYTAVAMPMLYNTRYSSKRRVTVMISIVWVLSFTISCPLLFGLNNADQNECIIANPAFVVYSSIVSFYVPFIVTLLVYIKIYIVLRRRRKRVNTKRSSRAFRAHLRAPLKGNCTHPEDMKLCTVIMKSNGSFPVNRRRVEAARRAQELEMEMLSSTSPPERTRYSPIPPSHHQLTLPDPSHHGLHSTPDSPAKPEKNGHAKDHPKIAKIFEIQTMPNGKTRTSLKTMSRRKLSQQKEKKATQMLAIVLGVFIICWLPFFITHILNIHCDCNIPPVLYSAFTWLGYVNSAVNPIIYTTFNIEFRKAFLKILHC
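Tetracycline-induced Hek293 Trex D2 cells, force-coupled to calcium, loaded with no-wash calcium dye. Compound added with 180 s kinetic read for agonism, then EC20 dopamine and a further 180 s read for potentiation.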
D2 ag-1 = activates the human D2 dopamine receptor; HEK293 T-REx D2 cells, calcium flux agonist mode; activation, % at 2 µM; 0.53% of 340,000 active; AID 485358;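 active = activation over 3 SD above normal in the single-dose calcium agonist read, cut at about 30% in these data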; note: 0% is about no effect
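In this primary screen, compounds producing a positive calcium signal within 180 s of addition to tetracycline-induced, force-coupled HEK293 Trex D2 cells are flagged; cells are dye-loaded with a no-wash calcium kit beforehand.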
D2 PAM-2 = positive allosteric modulators of human D2 dopamine receptor; DiscoveRx D2 beta-arrestin cells, luminescence, 90 min; 100% = 57 uM dopamine signal; potentiation, % (concentration not given with the values); 0.23% of 360,000 active; AID 624464; in the data active = potentiation above about 50%; inconclusive = mostly about 30% to 49%
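D2 cells co-treated with compound plus 50 nM dopamine (EC20) for 90 min at 37 deg C to detect potentiation. Beta-arrestin recruitment was read as enzyme-fragment luminescence after 1 h at ambient temperature. Full response was set by 57 uM dopamine.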
D2 ag-2 = human D2 receptor agonism in beta-arrestin assay; P14416; DiscoveRx PathHunter D2 beta-arrestin, luminescence, 90 min; 100% = 57 uM dopamine signal; activation, % (no concentration beside the values); 0.084% of 360,000 active; in the data active = activation above about 40%; inconclusive = between about 15% and that limit
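DiscoveRx PathHunter D2 beta-arrestin cells (2,100/well) attached overnight, then compound-stimulated 90 min at 37 C in HBSS/10 mM HEPES/0.1% Tween-20 buffer; beta-galactosidase complementation read by luminescence after 1 h at ambient temperature. Dopamine 57 uM final (EC100) as control.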
D2 antagonist = D2 dopamine receptor (human) antagonism | P14416 | HEK293 TREx D2 cells, calcium flux, dopamine EC80 | inhibition, % at 10 µM | 2% of 340,000 active | AID 485344; in the data active = inhibition above about 30%; inactive = below that, where a call was filed; note: 0% is about no effect
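Tetracycline-induced HEK293 T-REx cells expressing D2 force-coupled to calcium signalling were dye-loaded, exposed to compound for 180 s, then challenged with an EC80 of dopamine; calcium flux was followed kinetically for a further 180 s.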
An asterisk follows results filed as active; ? = inconclusive; . = no result shown. Compounds with a hit are over-represented: about 2.4% of the library has one in this group of screens.

SMILES	D2 PAM-1	D2 ag-1	D2 PAM-2	D2 ag-2	D2 antagonist
O=C1CCNc2cc3ccccc3cc21	28	0	55*	15	6
N#Cc1ccc(N/N=C/c2ccccc2)c([N+](=O)[O-])c1	-2	0	-15	2	-3
C=CCNC(=O)CN1CCC(c2nc3cc(C)c(C)cc3[nH]2)CC1	-9	0	1	0	22
C=C(C)CNC(=O)CCc1nnc(Cc2cccc(C(F)(F)F)c2)o1	11	1	-8	2	-3
COc1ccc(NC2=C(C(C)=O)C(c3ccc(OC)cc3)C(C(C)=O)C(C)(O)C2)cc1 (configuration not stated)	14	0	-4	5	6
Cc1ccc(S(=O)(=O)N(C)C)cc1NC(=O)Nc1ccccc1	-24	-3	-24	-1	84*
COc1ccccc1CNC(=O)CN1C(=O)CCn2nc(-c3ccccc3)cc21	5	.	.	.	.
CCOC(=O)c1cnn(CCOC(=O)Cc2cccs2)c1NC(=O)Cc1cccs1	2	0	-4	-3	34*
O=C(c1ccc(CN2CCc3ccccc3C2)cc1)N1CCCCC1	-20	14	-37	-2	35*
O=C(Nc1cccc(Cl)c1)NC1CC2CCC(C1)N2Cc1cccs1 (configuration not stated)	-17	0	-4	1	73*
CCOC(=O)c1ccc(NC(=O)CN2Cc3ccccc3C2=O)cc1	-5	0	.	.	.
c1ccc2c(c1)ncn2CCn1cnc2ccccc21	-3	-1	-12	-4	-16
Cc1ccc2nc(NC(=O)C3CCN(S(=O)(=O)c4cc([N+](=O)[O-])ccc4Cl)CC3)sc2c1	13	2	59*	?	-4
CCc1nc2ccc(C(=O)NCCCN3CCCC3=O)cn2c1N(CC)Cc1cccc(Br)c1	.	.	-13	-2	.
Cc1cc(C)nc(NC(=S)Nc2cccc(F)c2)c1	-8	0	-7	-6	-1
COc1cccc(CN(C(=O)COc2ccc(Cl)cc2)C2CCS(=O)(=O)C2)c1 (configuration not stated)	7	0	5	-1	19
O=C(NNC(=O)c1ccncc1)Nc1cccc(C(F)(F)F)c1	-3	0	-3	-1	3
CC(C)CCNC(=O)c1cn(C)c2ccc(S(=O)(=O)N3CCOCC3)cc2c1=O	4	0	.	.	.
Cc1ccc(NC(=O)Cn2c3ccc(F)cc3c3nc4n(c(=O)c32)CCS4)cc1F	35*	2	-3	-7	-3
O=C(ON=C1CCN(S(=O)(=O)c2ccccc2)CC1)c1cccc(Cl)c1	34*	-2	-10	-3	-17
CC1CN(C(=S)Nc2ccccc2)C(C)CN1C=O (configuration not stated)	.	.	-3	-3	.
COc1ccc(S(=O)(=O)N2CCC(C(=O)NCc3ccc(C)cc3)CC2)cc1	-1	0	-8	-4	34*
COc1ccc(N2CCN(CC(O)COc3c(OC)cccc3OC)CC2)cc1 (configuration not stated)	-18	-2	-24	-9	21
CCCc1nnc(NC(=O)c2nc(S(=O)(=O)Cc3cccc(C)c3)ncc2Cl)s1	30*	-1	-26	-8	-13
C=CCc1ccccc1OCC(O)CN1CCN(Cc2ccc3c(c2)OCO3)CC1 (configuration not stated)	-24	1	-14	2	64*
SMILES	D2 PAM-1	D2 ag-1	D2 PAM-2	D2 ag-2	D2 antagonist
COc1ccccc1CNC(=O)c1cnn(-c2ccc(F)cc2F)c1C1CCN(C(=O)OC(C)(C)C)CC1	4	-2	.	.	.
CC(Oc1coc(CN2CCN(C(=O)c3ccco3)CC2)cc1=O)c1ccccc1 (configuration not stated)	-3	31*	-22	4	-3
CCn1c2ccc(OC)cc2c2nc3ccccc3nc21	31*	-1	-12	-2	-6
CC(C)C(=O)Nc1cccc(C(=O)Nc2nnc(C(F)(F)F)s2)c1	-1	-1	.	.	.
CCc1ccc(C(O)c2ncc(-c3cccc4ccccc34)[nH]2)cc1 (configuration not stated)	.	.	-12	-4	.
O=c1[nH]c2c(c(=O)[nH]1)CCC2	-2	1	0	-5	37*
C=CCN(CC=C)Cc1c(C)[nH]c2c(C)c(C)ccc2c1=O	31*	0	-6	-4	6

High-throughput results from PubChem.
